PubChem BioAssay (Tox21)
Records with an inconclusive call do not appear. Active and inactive are the calls of the source. Unless noted, the call rests on the fitted dose curve.

Assays:
[1] = Nuclear factor erythroid 2-related factor 2/antioxidant responsive element (Nrf2/ARE) small molecule agonists: qHTS cell viability counter screen in human keratinocytes (AID 1919968; active means well fitted curve in the direction sought with a large enough effect in the repeat runs; an effect the other way counts as inactive or inconclusive; further: nearly all actives have a fitted effect of over 55% in size; further: potency means the concentration at half of the fitted maximal effect)
Outline: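 KeratinoSens cells (HaCaT keratinocytes stably carrying an ARE-luciferase reporter) were seeded at 1,500 cells/well and rested 5 h at 37 C/5% CO2. They were then exposed to compounds in DMSO for 23 h. Viability was read by CellTiter-Fluor fluorescence after 1 h.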

[2] = Nuclear factor erythroid 2-related factor 2/antioxidant responsive element (Nrf2/ARE) small molecule agonists: luciferase reporter gene qHTS assay in human keratinocytes (AID 1919969); further: nearly all actives have a fitted effect of over 35% in size; further: potency means the concentration at half of the fitted maximal effect
[3] = molecular target: Gonadotropin-releasing hormone receptor (Homo sapiens) (UniProt P30968); test: Human gonadotropin-releasing hormone receptor (GnRHR) small molecule agonists, calcium flux assay in GnRHR-HEK293 cells (AID 1920063); further: nearly all actives have a fitted effect of over 35% in size
Outline: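 HEK293 cells stably expressing human GnRHR were plated 18 h at 37 °C, loaded with calcium dye 1 h at 37 °C, then given compound in agonist mode; fluorescence (Ex/Em 480/540) read kinetically for 3 min at 1 s intervals.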

[4] = molecular target: KiSS-1 receptor (Homo sapiens) (UniProt Q969F8); test: Human kisspeptin (KISS1R) small molecule agonists, calcium flux assay in KISS1R-HEK293 cells (AID 1920064; active means well fitted curve in the direction sought with a large enough effect in the repeat runs; an effect the other way counts as inactive or inconclusive)
Outline: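 HEK293 cells stably expressing human KISS1R were plated 18 h at 37 °C, loaded with calcium dye for 1 h at 37 °C, then given compound by pin tool. Fluorescence (Ex/Em 480/540) was read kinetically for 3 min.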

[5] = G protein-coupled receptor (GPCR) small molecule agonists, calcium flux assay: HEK293 wild type cell line counter screen (AID 1920065)
Outline: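 Cells were plated and cultured 18 h at 37 C/5% CO2, then loaded with calcium dye for 1 h at 37 C. Compounds in DMSO were pin-transferred in agonist mode, and fluorescence (Ex/Em 480/540) was read kinetically for 3 min at 1 s intervals.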

[6] = p53 small molecule agonists, cell-based qHTS assay with human liver microsomes (AID 1963577);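 further: p53 response element beta-lactamase reporter cells with liver microsomes plus NADPH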
Outline: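 Reporter activation was measured by LiveBLAzer fluorescence intensity in p53RE-bla cells, which had been exposed to compounds for 16 h at 37 C alongside 0.5 mg/mL human liver microsomes and 0.5 mg/mL NADPH (final concentrations).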

[7] = p53 small molecule agonists, cell-based qHTS assay with rat liver microsomes (AID 1963578)
Outline: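 Compound in DMSO added to p53RE-bla cells 5 h post-plating; rat microsomes/NADPH 0.5 mg/mL final; 16 h, 37 C; LiveBLAzer 2 h RT.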

[8] = p53 small molecule agonists, cell-based qHTS assay with rat liver microsomes: qHTS cell viability counter screen (AID 1963580); further: nearly all actives have a fitted effect of over 45% in size
Outline: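 p53RE-bla HCT-116 cells were exposed 16 h at 37 C to compounds with rat liver microsomes (0.5 mg/mL) and NADPH (0.5 mg/mL). Viability was measured in the same wells as ATP content by CellTiter-Glo luminescence.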

[9] = p53 small molecule agonists, cell-based qHTS assay: qHTS cell viability counter screen (AID 1963581); further: nearly all actives have a fitted effect of over 45% in size
Outline: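 p53RE-bla HCT-116 cells were exposed to compounds for 16 h at 37 C; after the beta-lactamase FRET read in the same wells, CellTiter-Glo was added and luminescence (intracellular ATP) read after 30 min at room temperature.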

[10] = p53 small molecule agonists, cell-based qHTS assay (AID 1963582; active means well fitted activation curve with a large enough effect in the signal ratio in the repeat runs, not every such curve was filed as active; the % refers to the signal ratio)
Outline: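 p53RE-bla beta-lactamase reporter cells rested 5 h at 37 C/5% CO2, then received compounds in DMSO by pin transfer and were incubated 16 h at 37 C. LiveBLAzer B/G FRET substrate was loaded for 2 h at room temperature before fluorescence reading.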

[11] = molecular target: 5-hydroxytryptamine receptor 2A (Homo sapiens) (UniProt P28223); test: 5-hydroxytryptamine receptor 2A (HTR2A) small molecule antagonists, cell-based qHTS assay (AID 1963586); further: nearly all actives have a fitted effect of over 45% in size
Outline: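 Antagonist-mode intracellular calcium assay: DOI (4 nM) added after 5 min compound pre-incubation at room temperature to dye-loaded HTR2A-CHO cells. Fluorescence followed for 3 min, sampled every second.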

[12] = molecular target: Muscarinic acetylcholine receptor M1 (Homo sapiens) (UniProt P11229); test: Cholinergic receptor muscarinic 1 (CHRM1) small molecule antagonists, cell-based qHTS assay (AID 1963588); further: nearly all actives have a fitted effect of over 40% in size
Outline: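 CHRM1-CHO calcium-flux assay, antagonist mode. Cells were seeded 18 h, dye-loaded 1 h at 37 C and given compound for 5 min at RT, then acetylcholine was added at 50nM. FDSS fluorescence was read 3 min; 15 concentrations, three runs.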

[13] = molecular target: Muscarinic acetylcholine receptor M1 (Homo sapiens) (UniProt P11229); test: Cholinergic receptor muscarinic 1 (CHRM1) small molecule agonists, cell-based qHTS assay (AID 1963589); further: nearly all actives have a fitted effect of over 35% in size
Outline: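 CHO cells stably expressing human CHRM1, seeded 18 h at 37 C/5% CO2, dye-loaded 1 h at 37 C, then given compound in agonist mode; intracellular calcium fluorescence read kinetically at 1 s intervals. Fifteen concentrations, three independent runs.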

[14] = cAMP Responsive Elements (CRE) small molecule agonists, cell-based qHTS assay (AID 1963590)
Outline: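 CRE-bla HEK 293T cells in DMEM with 10% dialyzed FBS, NEAA, pyruvate and 25 mM HEPES were plated 18 h at 37 C/5% CO2, then exposed to compounds in DMSO for 3 h before LiveBLAzer B/G FRET substrate addition.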

[15] = cAMP Responsive Elements (CRE) small molecule antagonists, cell-based qHTS assay (AID 1963591; active means well fitted inhibition curve with a large enough effect in the signal ratio in the repeat runs, not every such curve was filed as active; the % refers to the signal ratio)
Outline: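 CRE-bla HEK293T cells were plated 18 h at 37 °C/5% CO2, pinned with compound in DMSO, then stimulated with NKH477 at 0.25 uM final for 3 h. LiveBLAzer B/G FRET substrate was added and plates incubated 2 h at room temperature.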

[16] = molecular target: Beta-2 adrenergic receptor (Homo sapiens) (UniProt P07550); test: Adrenergic beta2 receptor (ADRB2) small molecule antagonists, cell-based qHTS assay (AID 1963592); further: series mostly up to about 92 µM; nearly all actives have a fitted effect of over 50% in size
Outline: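 Cells (CHO, stable ADRB2 overexpression) incubated 18-20hr at 37C; compounds added from DMSO; agonist mix (1nM isoproterenol, 100uM IBMX, 25uM Ro-20-1724) added; 0.5hr RT; d2-cAMP and anti-cAMP-cryptate added; 1hr RT; 665/615 nm read.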

[17] = molecular target: Beta-2 adrenergic receptor (Homo sapiens) (UniProt P07550); test: Adrenergic beta2 receptor (ADRB2) small molecule agonists, cell-based qHTS assay (AID 1963593);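 further: CHO cells stably overexpressing human ADRB2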
Outline: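 CHO cells stably over-expressing ADRB2 were plated overnight at 37C, then dosed with compounds plus a stimulation mix containing 100uM IBMX and 25uM Ro-20-1724 for 0.5hr at room temperature. cAMP was measured by HTRF competition, 1hr.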

[18] = molecular target: D(2) dopamine receptor (Homo sapiens) (UniProt P14416); test: Dopamine D2 receptor (DRD2) small molecule antagonists, cell-based qHTS assay (AID 1963595; active means well fitted inhibition curve with a large enough effect in the signal ratio in the repeat runs, with a control signal flat; the % refers to the signal ratio)
Outline: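 HEK293 cells stably expressing DRD2 were preincubated with 0.1 mM Ro20-1724, then with compound for 10 min at room temperature. Cells were stimulated with 200 nM NKH477 plus 12 nM quinpirole for 30 min, and cAMP was read by HTRF.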

[19] = molecular target: D(2) dopamine receptor (Homo sapiens) (UniProt P14416); test: Dopamine D2 receptor (DRD2) small molecule agonists, cell-based qHTS assay (AID 1963594); further: nearly all actives have a fitted effect of over 35% in size
Outline: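 HEK293 cells stably expressing human DRD2, pre-treated with PDE inhibitor Ro20-1724 (0.1 mM final) and compound 10 min at room temperature, then stimulated with NKH477 (200nM […]) for 30 min. cAMP read by HTRF (665/620 nm).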

[20] = molecular target: 5-hydroxytryptamine receptor 2A (Homo sapiens) (UniProt P28223); test: 5-hydroxytryptamine receptor 2A (HTR2A) small molecule agonists, cell-based qHTS assay (AID 1963587); further: nearly all actives have a fitted effect of over 30% in size; further: potency means the concentration at half of the fitted maximal effect
Outline: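 CHO cells stably expressing human HTR2A, plated 18 h, loaded with calcium dye 1 h at 37 C. Agonist mode: compounds added and intracellular calcium fluorescence recorded kinetically for 2 min at 1 sec intervals.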
On the % scale 0 is the no-effect control and ±100 the full control effect.

Chain of 5-hydroxytryptamine receptor 2A (Homo sapiens) (P28223 whole entry, looked up): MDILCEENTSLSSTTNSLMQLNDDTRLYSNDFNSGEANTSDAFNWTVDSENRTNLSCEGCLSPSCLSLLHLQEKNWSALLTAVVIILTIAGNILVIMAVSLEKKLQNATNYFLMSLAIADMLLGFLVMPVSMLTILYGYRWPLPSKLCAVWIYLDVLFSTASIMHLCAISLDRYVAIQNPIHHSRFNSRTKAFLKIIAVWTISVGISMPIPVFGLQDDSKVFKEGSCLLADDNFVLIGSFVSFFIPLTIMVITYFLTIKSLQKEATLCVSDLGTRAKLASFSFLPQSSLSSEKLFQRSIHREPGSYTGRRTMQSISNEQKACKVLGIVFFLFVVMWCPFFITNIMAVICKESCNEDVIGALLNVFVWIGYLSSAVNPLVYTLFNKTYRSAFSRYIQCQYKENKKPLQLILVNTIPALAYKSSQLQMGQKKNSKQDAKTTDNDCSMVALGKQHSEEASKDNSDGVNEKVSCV
Chain of D(2) dopamine receptor (Homo sapiens) (P14416 whole entry, looked up): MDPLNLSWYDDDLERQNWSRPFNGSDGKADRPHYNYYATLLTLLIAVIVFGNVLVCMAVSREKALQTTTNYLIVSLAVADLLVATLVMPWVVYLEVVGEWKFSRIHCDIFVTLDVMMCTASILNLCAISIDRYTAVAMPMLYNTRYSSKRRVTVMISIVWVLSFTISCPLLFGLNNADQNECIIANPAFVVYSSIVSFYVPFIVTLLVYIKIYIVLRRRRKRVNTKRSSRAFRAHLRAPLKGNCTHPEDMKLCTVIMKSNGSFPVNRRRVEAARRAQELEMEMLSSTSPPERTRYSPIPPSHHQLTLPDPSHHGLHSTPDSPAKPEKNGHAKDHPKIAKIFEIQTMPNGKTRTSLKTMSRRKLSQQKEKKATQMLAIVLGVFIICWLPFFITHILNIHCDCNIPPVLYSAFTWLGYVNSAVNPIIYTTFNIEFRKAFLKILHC
Chain of Gonadotropin-releasing hormone receptor (Homo sapiens) (P30968 whole entry, looked up): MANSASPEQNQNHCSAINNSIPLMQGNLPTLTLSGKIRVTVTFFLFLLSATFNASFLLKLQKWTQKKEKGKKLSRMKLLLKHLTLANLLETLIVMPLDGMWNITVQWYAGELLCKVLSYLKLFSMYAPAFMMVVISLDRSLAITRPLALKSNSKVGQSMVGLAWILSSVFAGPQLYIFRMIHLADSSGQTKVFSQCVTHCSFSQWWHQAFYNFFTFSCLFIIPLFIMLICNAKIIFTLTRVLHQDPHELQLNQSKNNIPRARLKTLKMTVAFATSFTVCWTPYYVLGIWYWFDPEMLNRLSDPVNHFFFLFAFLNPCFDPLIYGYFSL
Chain of Muscarinic acetylcholine receptor M1 (Homo sapiens) (P11229 whole entry, looked up): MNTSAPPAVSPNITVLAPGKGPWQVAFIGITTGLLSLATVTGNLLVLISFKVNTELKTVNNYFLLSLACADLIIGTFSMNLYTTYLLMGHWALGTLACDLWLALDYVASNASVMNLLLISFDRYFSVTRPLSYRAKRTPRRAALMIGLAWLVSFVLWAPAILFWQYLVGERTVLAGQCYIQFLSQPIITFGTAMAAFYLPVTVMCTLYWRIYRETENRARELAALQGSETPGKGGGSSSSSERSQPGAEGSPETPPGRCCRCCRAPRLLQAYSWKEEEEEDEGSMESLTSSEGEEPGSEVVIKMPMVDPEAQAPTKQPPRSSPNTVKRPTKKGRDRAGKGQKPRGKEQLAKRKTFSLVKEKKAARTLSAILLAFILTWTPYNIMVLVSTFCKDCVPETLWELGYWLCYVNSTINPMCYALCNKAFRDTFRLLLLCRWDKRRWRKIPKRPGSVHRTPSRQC
Chain of Beta-2 adrenergic receptor (Homo sapiens) (P07550 whole entry, looked up): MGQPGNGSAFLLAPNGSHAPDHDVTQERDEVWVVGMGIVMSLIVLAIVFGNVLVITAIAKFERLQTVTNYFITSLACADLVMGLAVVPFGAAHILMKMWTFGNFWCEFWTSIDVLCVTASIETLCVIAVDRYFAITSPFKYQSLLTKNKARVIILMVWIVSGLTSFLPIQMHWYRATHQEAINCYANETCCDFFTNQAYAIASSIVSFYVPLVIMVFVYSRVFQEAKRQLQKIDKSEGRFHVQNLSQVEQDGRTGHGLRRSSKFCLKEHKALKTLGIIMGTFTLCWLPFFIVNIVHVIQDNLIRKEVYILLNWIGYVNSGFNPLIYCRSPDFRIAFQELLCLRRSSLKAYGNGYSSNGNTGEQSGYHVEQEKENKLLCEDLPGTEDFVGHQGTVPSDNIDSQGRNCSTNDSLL
Chain of KiSS-1 receptor (Homo sapiens) (Q969F8 whole entry, looked up): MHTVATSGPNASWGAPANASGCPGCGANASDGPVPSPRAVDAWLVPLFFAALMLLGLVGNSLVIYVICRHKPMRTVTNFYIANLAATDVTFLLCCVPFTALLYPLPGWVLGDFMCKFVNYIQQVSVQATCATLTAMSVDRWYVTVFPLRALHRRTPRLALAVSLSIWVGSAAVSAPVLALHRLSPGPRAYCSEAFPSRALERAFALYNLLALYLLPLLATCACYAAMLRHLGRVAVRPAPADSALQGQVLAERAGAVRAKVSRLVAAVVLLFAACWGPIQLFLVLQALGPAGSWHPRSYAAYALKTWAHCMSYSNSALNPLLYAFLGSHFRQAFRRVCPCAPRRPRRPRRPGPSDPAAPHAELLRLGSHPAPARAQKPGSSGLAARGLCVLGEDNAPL

Cc1c[nH]c2ccccc12
inactive: Potency [1] | Potency [2] | Potency [3] | outcome [4] | outcome [5] | Potency [6] | Potency [7] | Potency [8] | Potency [9] | Potency [10] | Potency [11] | Potency [12] | Potency [13] | Potency [14] | Potency [15] | Potency [16] | Potency [17] | Potency [18]

O=C(CCCCCCCCC#CI)Oc1ccccc1
inactive: Potency [1] | Potency [2] | Potency [3] | outcome [4] | outcome [5] | Potency [6] | Potency [7] | Potency [8] | Potency [9] | Potency [10] | Potency [11] | Potency [12] | Potency [13] | Potency [15] | Potency [16] | Potency [17] | Potency [19] | Potency [18]

CCC(=O)O[C@]1(C(=O)COC)[C@@H](C)C[C@H]2[C@@H]3CCC4=CC(=O)C=C[C@]4(C)C3(F)[C@@H](O)C[C@@]21C (stereo not given in full)
inactive: Potency [1] | Potency [2] | Potency [3] | outcome [4] | outcome [5] | Potency [6] | Potency [7] | Potency [8] | Potency [9] | Potency [10] | Potency [20] | Potency [12] | Potency [13] | Potency [16] | Potency [18]

CC1(C)CC(OC(=O)CCCCCCCCC(=O)OC2CC(C)(C)NC(C)(C)C2)CC(C)(C)N1
inactive: activity change, negative = cytotoxicity [1] -0.0002% [at 19 µM] | activity, positive = activation [2] -1.35% [at 19 µM] | activity change [3] 1.96% [at 11.8 µM, hits give high values] | activation [4] 3.13% [at 15.8 µM] | activation [5] 0.376% [at 11.8 µM] | activation [6] 1.98% [at 13.5 µM] | activation [7] 0.45% [at 13.6 µM] | activity change, negative = cytotoxicity [8] 20.2% [at 13.5 µM] | activity change, negative = cytotoxicity [9] -0.213% [at 13.5 µM] | activation [10] -3.4% [at 13.5 µM] | activation [20] 2.3% [at 15.9 µM] | activity, negative = inhibition [12] 30.1% [at 12.6 µM] | activation [13] -1.98% [at 15.8 µM] | activation [14] 1.42% [at 19 µM] | activity change, negative = inhibition [15] -9.13% [at 18.9 µM] | activity change, negative = inhibition [16] 8.71% [at 19 µM] | activation [19] -4.7% [at 19 µM] | activity change, negative = inhibition [18] 0.47% [at 18.9 µM]

O=C(OCCCCCCOC(=O)c1ccccc1)c1ccccc1
active: Potency [2] 68.6 µM
inactive: Potency [1] | Potency [3] | outcome [4] | outcome [5] | Potency [6] | Potency [7] | Potency [8] | Potency [9] | Potency [10] | Potency [11] | Potency [20] | Potency [13] | Potency [14] | Potency [15] | Potency [16] | Potency [19] | Potency [18]

Cc1c(C)n(CCN(C)C)c2ccc(C(=O)OCCN(C)C)cc12
active: Potency [2] 29.8 µM
inactive: Potency [1] | Potency [3] | outcome [4] | outcome [5] | Potency [6] | Potency [7] | Potency [8] | Potency [9] | Potency [10] | Potency [11] | Potency [20] | Potency [13] | Potency [16] | Potency [17] | Potency [19] | Potency [18]

CCc1cccc(CC)c1
inactive: Potency [1] | Potency [2] | Potency [3] | outcome [4] | outcome [5] | Potency [6] | Potency [7] | Potency [8] | Potency [9] | Potency [10] | Potency [11] | Potency [20] | Potency [13] | Potency [14] | Potency [15] | Potency [16] | Potency [17] | Potency [19] | Potency [18]

Cc1cc(O)c2c(c1)C(=O)c1cccc(O)c1C2=O
inactive: Potency [1] | Potency [3] | outcome [4] | outcome [5] | Potency [6] | Potency [7] | Potency [8] | Potency [9] | Potency [11] | Potency [20] | Potency [12] | Potency [13] | Potency [15] | Potency [16] | Potency [17] | Potency [19] | Potency [18]
active: Potency [2] 8.43 µM

CCCOC(=O)c1ccc(C(=O)OCCC)nc1
inactive: Potency [1] | Potency [2] | Potency [3] | outcome [4] | outcome [5] | Potency [6] | Potency [7] | Potency [8] | Potency [9] | Potency [11] | Potency [20] | Potency [12] | Potency [13] | Potency [16] | Potency [19] | Potency [18]

NC(=O)C(c1ccccc1)(c1ccccc1)[C@@H]1CCN(CCc2ccc3c(c2)CCO3)C1
inactive: Potency [1] | Potency [2] | Potency [3] | outcome [4] | outcome [5] | Potency [6] | Potency [7] | Potency [8] | Potency [9] | Potency [10] | Potency [13] | Potency [14] | Potency [16] | Potency [19] | Potency [18]

CCCCCCCCCCCCCCN(CCO)CCO
inactive: Potency [2] | Potency [3] | outcome [4] | outcome [5] | Potency [6] | Potency [7] | Potency [8] | Potency [9] | Potency [11] | Potency [16] | Potency [19] | Potency [18]
active: Potency [1] 27.3 µM | Potency [20] 21.9 µM

C=C1CC[C@H](O)C/C1=C\C=C1/CCC[C@]2(C)[C@@H]([C@H](C)CCCC(C)C)CC[C@@H]12
inactive: Potency [1] | Potency [3] | outcome [4] | outcome [5] | Potency [6] | Potency [7] | Potency [8] | Potency [9] | Potency [15] | Potency [17] | Potency [19] | Potency [18]
active: Potency [2] 21.5 µM

CCC(=O)O[C@]1(C(=O)SCF)[C@H](C)C[C@H]2[C@@H]3C[C@H](F)C4=CC(=O)C=C[C@]4(C)[C@@]3(F)[C@@H](O)C[C@@]21C
inactive: Potency [1] | Potency [2] | Potency [3] | outcome [4] | outcome [5] | Potency [6] | Potency [7] | Potency [8] | Potency [9] | Potency [20] | Potency [12] | Potency [13] | Potency [15] | Potency [16] | Potency [19] | Potency [18]
